Assay outcomes: PubChem, National Center for Advancing Translational Sciences (NCATS)
VP16 counter – inhibits Gal4-VP16 luciferase reporter, ROR gamma counter-screen | actives 3.5% (n = 310,000) | AID 2546 | Drosophila S2 Gal4-VP16 UAS-luciferase, luminescence, 20 h | Potency, µM (top dose mostly 53.6 µM), most hits filed as inhibitors;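 further: Gal4-VP16 expression switched on by copper sulfate through the metallothionein promoter; nearly all actives have a fitted effect of over 50% in size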
uPA generation – blocks generation of uPA at the cell surface | actives 0.31% (n = 330,000) | cell surface uPA generation assay, qHTS | Potency, µM (highest dose often 38.3 µM), hits mostly inhibitors; active means well fitted inhibition curve with a large enough effect; inconclusive means small, poorly fitted or top-dose-only effect; inactive means no such curve, though single readings can be large or run the other way; tested in mouse RAW 264.7 cells; further: nearly all actives have a fitted effect of over 55% in size
Integrin act MD – integrin-mediated muscular dystrophy alleviation activation; actives 0.064% (n = 350,000); alpha7betagal myoblasts, beta-gal FDG fluorescence, 48 h; Potency, µM (top dose mostly 38.3 µM), most hits filed as activators; further: nearly all actives have a fitted effect of over 60% in size
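Alpha7betagal+/- myoblasts (passage 13) were plated 16-24 hr, then exposed to compounds (1:260 dilution of DMSO stock) for 48 hours at 37C. After MPER lysis, β-galactosidase reporter activity was read as FDG fluorescence (ex 480/em 540) after 30 minutes.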
RORgamma inh – ROR gamma (mouse) transcription inhibition; P51450; Drosophila S2 Gal4-RORgamma UAS-luciferase reporter, 20 h; Potency, µM (top dose mostly 53.6 µM), most hits filed as inhibitors; actives 5.4% (n = 310,000); further: nearly all actives have a fitted effect of over 60% in size
Target sequence (P51450 whole entry, looked up, the tested form may be a part): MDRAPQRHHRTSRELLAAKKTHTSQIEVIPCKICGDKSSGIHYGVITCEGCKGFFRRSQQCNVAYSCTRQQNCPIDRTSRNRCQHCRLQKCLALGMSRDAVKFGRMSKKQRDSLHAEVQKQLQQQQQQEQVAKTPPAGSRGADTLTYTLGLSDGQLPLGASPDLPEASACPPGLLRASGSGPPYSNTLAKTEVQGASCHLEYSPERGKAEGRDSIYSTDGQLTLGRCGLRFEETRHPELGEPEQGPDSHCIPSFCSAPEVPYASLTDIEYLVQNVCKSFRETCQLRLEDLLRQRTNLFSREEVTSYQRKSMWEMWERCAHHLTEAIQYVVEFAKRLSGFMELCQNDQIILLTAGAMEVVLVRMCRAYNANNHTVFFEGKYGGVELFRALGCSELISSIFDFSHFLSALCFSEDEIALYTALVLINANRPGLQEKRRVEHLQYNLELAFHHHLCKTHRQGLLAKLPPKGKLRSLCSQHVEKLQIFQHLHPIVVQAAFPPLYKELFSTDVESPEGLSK
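Schneider cells (Drosophila), stable Gal4 DBD–ROR gamma + UAS-luc; 1 hr cmpd preincubation; Cu2+ induction 700 uM final; 20 hr ambient; luminescence.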
Chronic BCR inh – chronic active BCR signaling inhibition; ABC-DLBCL IkBa-CBG/CBR reporter, luminescence ratio, 4 h; Potency, µM (doses to about 46.1 µM), hits mostly inhibitors; actives 0.05% (n = 340,000); active means well fitted inhibition curve with a large enough effect in the signal ratio, with a control signal flat, not every such curve was filed as active; inconclusive means small, poorly fitted or top-dose-only effect, or effect the other way, or a change in a side signal; the % refers to the signal ratio
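Compounds up to 46 uM were incubated four hours with TMD8 cells whose green CBG68 luciferase is fused to IkappaBalpha; red CBR luminescence normalised the signal, and concentration-effect curves were fitted to fusion, red and ratio data.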
Mito fusion yeast – inhibitors of mitochondrial division or activators of mitochondrial fusion; S. cerevisiae fusion-defective mutant growth rescue, CellTiterGlo 48 h; Potency, µM (highest dose often 46.1 µM), most hits filed as activators; actives 0.23% (n = 320,000); further: nearly all actives have a fitted effect of over 45% in size
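Yeast fusion mutant, YPEG (non-fermentable carbon), compound, 48 h at 37C non-permissive; CellTiterGlo added, 10 min RT, luminescence read. Rescued growth = division inhibition.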
Numbers stand for hits; – = inactive; ? = inconclusive; · = no result given; [ ] = dose if it differs, or a comment. Rows were chosen to be rich in hits. Some 5.5% of all compounds tested hit in one or more screens of this group. Unless noted, the call rests on the fitted dose curve; in most records, active means well fitted curve in the direction sought with a large enough effect; inconclusive means small, poorly fitted or top-dose-only effect, or another doubt; inactive means no such curve, though single readings can be large; an effect the other way counts as inactive or inconclusive.

SMILES	VP16 counter	uPA generation	Integrin act MD	RORgamma inh	Chronic BCR inh	Mito fusion yeast
O=C(CCN1CCCCC1)N/N=C/c1c[nH]c2ccccc12	–	–	–	–	?	–
Cc1ccc(Cl)cc1NC(=S)N(Cc1ccco1)C(C)c1cccs1 (stereo not given)	7.1µM	–	–	3.5µM	?	–
COc1cccc(NC(=O)CSc2nc3c([nH]c4ccccc43)c(=O)n2C)c1	–	–	–	–	–	–
CCOC(=O)NC(=S)Nc1ccc(C(C)(C)C)cc1	10µM	–	–	2µM	?	–
S=c1[nH]c(-c2ccccc2)cs1	?	–	–	7.08µM	–	–
CS(=O)(=O)N1CCC[C@@]2(CCN(Cc3nccs3)C2)C1	–	·	·	–	·	·
S=c1[nH]nc(CSc2nc3ccccc3s2)n1Cc1ccccc1	–	–	–	3.98µM	–	–
COc1cc(-c2nc3ccc(N4CCN(C)CC4)cc3[nH]2)cc(OC)c1OC	?	–	–	7.08µM	–	–
C[C@@H]1CN([C@@H](C)CO)S(=O)(=O)c2ccc(Br)cc2O[C@H]1CN(C)C(=O)Cc1cccnc1	·	·	–	·	·	·
Cc1ccc(O)c(-c2cc(-c3ccccc3F)[nH]n2)c1	?	–	–	?	–	–
CC(=O)c1cccc(NC(=S)Nc2ccn(Cc3cccc4ccccc34)n2)c1	5µM	–	–	2.8µM	–	–
COc1ccc(NC(=O)N2CC[C@@]3(CCCN(C(=O)c4ccncc4)C3)C2)cc1	–	·	·	–	·	·
Cc1cccc(C)c1OCC(=O)OC/C(O)=C(\C#N)c1nc2ccccc2[nH]1	18µM	–	–	10µM	–	–
COc1ccc(C(=O)NNC(=S)NC(=O)c2ccc(Cl)cc2)cc1	·	–	–	·	·	·
Cc1cc(C)c2c(NC(=S)Nc3ccccc3)n[nH]c2n1	3.2µM	–	–	1.1µM	–	–
Cc1cccc(OCC(=O)Nc2cc(C)c(C)cc2O)c1	–	–	–	3.55µM	–	–
O=C(CCc1ccccc1)Nc1nnc(-c2ccccn2)o1	?	–	–	?	–	–
O=C/C(=C\Nc1ccc(Cl)cn1)c1nc2cc(Cl)ccc2o1	–	–	–	?	·	–
Cc1cccc(OCC(=O)NNc2c3ccccc3nc3ccccc23)c1	5.01µM	·	–	3.55µM	?	–
C=C(Cl)COc1ccc2c(CCCC)cc(=O)oc2c1	–	–	–	–	–	–
FC(F)(F)c1nc(NCc2ccccc2)c2nnn(Cc3ccccc3)c2n1	–	–	?	8.9µM	–	–
CCCCc1cc(=O)oc2cc(C)cc(OC(C)C(=O)NCc3ccncc3)c12 (stereo not given)	–	–	–	–	–	–
O=C1C2=CC[C@H]3C(=O)N(c4cccc(Oc5ccccc5)c4)C(=O)[C@@H]3[C@@H]2[C@H](O)[C@@H]2O[C@H]12	?	·	·	2.2µM	·	·
COc1ccc(-n2cc(-c3ccccc3)c3c(NC4CCCCC4)ncnc32)cc1	·	·	·	·	–	·
CCOc1ccc(OCCC(=O)OCC(=O)NCc2ccc(Cl)cc2)cc1	·	–	–	·	–	–
SMILES	VP16 counter	uPA generation	Integrin act MD	RORgamma inh	Chronic BCR inh	Mito fusion yeast
CCNC1=C(Cl)C(=O)c2ccccc2C1=O	–	–	–	?	?	–
Fc1ccc(NC(=S)Nc2cccc3ccccc23)cc1F	?	–	?	11µM	–	–
O=C(COC(=O)c1cc(NS(=O)(=O)c2cccs2)ccc1O)Nc1cc(Cl)ccc1Cl	12.6µM	–	–	?	?	–
CC(=O)N[C@H](C(=O)N[C@@H](C)C(=O)N[C@H](C#N)CC(=O)O)C(C)C	·	·	·	·	–	–
Cn1cccc1/C=N/NC(N)=S	?	–	–	6.3µM	–	–
Cc1ccc(S(=O)(=O)CNC(=S)c2ccc3ccccc3c2)cc1	?	–	–	11µM	?	–
COc1cc(/C=C2/C(=N)N3C(=NC2=O)SN=C3S(C)(=O)=O)ccc1OC(=O)c1ccco1	–	–	–	–	–	–
S=C1NC[C@H](c2ccccc2)N1CCCCC1CCCCC1	3.2µM	–	–	0.45µM	–	–
